Test results taken from publication PMC5540273 (PLoS ONE, 2017).
Values joined by “and” are separate entries in the source; they are usually repeats but may differ in a detail not shown here. Identical values can stand only once. Like-named read-outs stand apart in the source and are kept apart here.

Assays:
Settings in all cases: concentration: 1 μM, replicates: in singlicate, n = 1
[1] = test system: MKK7
[2] = test system: MKNK1
[3] = test system: MKNK2
[4] = test system: T1, MLCK
T1 construct: gene MYLK3

[5] = test system: T2, MLK1
T2 construct: gene MAP3K9

[6] = test system: MLK2
[7] = test system: MLK3
[8] = test system: MRCKA
[9] = test system: T3, MRCKB
T3 construct: gene CDC42BPB

[10] = test system: MST1R
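Further: KINOMEscan kinase panel screen.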

SMILES: COCCNC(=O)c1ccc(-c2cc(C(=O)NC3CC3)cc(F)c2C)cc1 [GW868318]
- %Inh [1]: 37%
- %Inh [2]: 22%
- %Inh [3]: 25%
- %Inh [4]: 13%
- %Inh [5]: 0%
- %Inh [6]: 41%
- %Inh [7]: 0%
- %Inh [8]: 0%
- %Inh [9]: 14%
- %Inh [10]: 20%

SMILES: Cc1c2ccc(N(C)c3ccnc(Nc4cccc(S(N)(=O)=O)c4)n3)cc2nn1Cc1ccccc1.Cl.Cl [GW787226]
- %Inh [1]: 15%
- %Inh [2]: 0%
- %Inh [3]: 0%
- %Inh [4]: 0%
- %Inh [5]: 0%
- %Inh [6]: 50%
- %Inh [7]: 26%
- %Inh [8]: 0%
- %Inh [9]: 0%
- %Inh [10]: 0%

SMILES: CN(C1=C(c2ccccc2)C(=O)NC1=O)c1ccccc1 [SB-334860]
- %Inh [1]: 47%
- %Inh [2]: 5%
- %Inh [3]: 8%
- %Inh [4]: 0%
- %Inh [5]: 0%
- %Inh [6]: 0%
- %Inh [7]: 19%
- %Inh [8]: 18%
- %Inh [9]: 0%
- %Inh [10]: 12%

SMILES: CC(C)(CN)c1nc(-c2ccc(Cl)c(O)c2)c(-c2ccncc2)[nH]1.O=C(O)C(F)(F)F [SB-477794]
- %Inh ([1]; 1 µM): 26% and 0%
- %Inh ([2]; 1 µM): 9% and 0%
- %Inh ([3]; 1 µM): 9% and 0%
- %Inh ([4]; 1 µM): 0% and 14%
- %Inh ([5]; 1 µM): 0% and 7%
- %Inh ([6]; 1 µM): 0% and 10%
- %Inh ([7]; 1 µM): 0% and 32%
- %Inh ([8]; 1 µM): 46% and 35%
- %Inh ([9]; 1 µM): 76% and 72%
- %Inh ([10]; 1 µM): 39% and 0%
